Shown are actives, neighbours in structure and some others; about 6.3% of the full set was active somewhere.
RORgamma inh = inhibitors of mouse ROR gamma transcriptional activity; AID 2551; Potency, µM (doses to about 53.6 µM), for inactives: top-dose activity change, negative = inhibition, hits mostly inhibitors; P51450; Drosophila S2 Gal4-RORgamma UAS-luciferase reporter, 20 h; 310,000 tested, 5.4% active; further: on the % scale 0 is the no-effect control and ±100 the full control effect; nearly all actives have a fitted effect of over 60% in size
Target sequence (P51450 whole entry, looked up, the tested form may be a part): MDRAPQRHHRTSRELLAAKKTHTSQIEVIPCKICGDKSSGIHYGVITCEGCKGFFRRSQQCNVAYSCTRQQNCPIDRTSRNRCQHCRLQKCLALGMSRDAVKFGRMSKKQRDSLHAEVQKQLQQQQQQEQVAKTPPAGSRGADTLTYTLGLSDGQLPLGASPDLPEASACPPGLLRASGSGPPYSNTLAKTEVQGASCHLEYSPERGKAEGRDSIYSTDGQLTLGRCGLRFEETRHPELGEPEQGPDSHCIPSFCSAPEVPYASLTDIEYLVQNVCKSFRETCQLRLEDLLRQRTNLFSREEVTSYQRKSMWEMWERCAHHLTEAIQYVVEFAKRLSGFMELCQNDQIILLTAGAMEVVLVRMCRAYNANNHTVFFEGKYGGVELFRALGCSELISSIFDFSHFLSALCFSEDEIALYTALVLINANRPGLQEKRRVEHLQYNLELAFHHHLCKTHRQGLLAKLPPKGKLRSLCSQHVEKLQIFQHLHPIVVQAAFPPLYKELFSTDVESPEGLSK
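Using a luciferase readout, inhibitors were identified by reduced reporter activity in Drosophila cells coexpressing a copper-inducible Gal4–ROR gamma fusion and UAS-driven Photinus luciferase, incubated 20 hr after 700 uM copper sulfate.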
S2 tox = reduces viability in counter-screen for ATXN expression inhibitors; Potency, µM (highest dose often 56.7 µM), most hits filed as cytotoxic; 400,000 tested, 0.49% active; S2 cells (HEK-293 line with an ATXN2-luciferase reporter) viability, CellTiter-Fluor protease fluorescence, 24 h; further: nearly all actives have a fitted effect of over 40% in size
HepG2 tox = HepG2 cytotoxicity, counter-screen for TGF-b inhibitors | Potency, µM (top dose mostly 46.1 µM), inactives show at the highest dose activity change, negative = cytotoxicity, actives largely listed as cytotoxic | 410,000 tested, 0.76% active | HepG2 CAGA-GFP viability, ATP luminescence, 18 h
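HepG2 CAGA-GFP cells (1000/well, DMEM with 1% FBS) received compound, then TGF-beta at 500 pg/mL final, and were incubated 18 hours at 37 degrees C. Viability was read by CellTiter-Glo luminescence. Media-only wells were set as complete cell-killing and DMSO as no toxicity.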
TGFb inhibitor = inhibitors of TGF-b signaling. AID 588855. 410,000 tested, 1.2% active. HepG2 CAGA-GFP TGF-b/SMAD3 reporter, GFP fluorescence, 18 h; TGF-beta stimulated, 500 pg/mL final. Potency, µM (highest dose often 46.1 µM), for the others: top-dose activity, negative = inhibition, actives largely listed as inhibitors; further: on the % scale 0 is the no-effect control and ±100 the full control effect; nearly all actives have a fitted effect of over 65% in size
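Cell-based qHTS in HEPG2 carrying a CAGA-GFP Smad reporter; compounds added before 500 pg/mL final TGF-beta, 18 h incubation at 37 degrees C, GFP fluorescence quantified per cell by imaging cytometry.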
ATXN2 expr inh = inhibitors of ATXN2 expression; HEK-293 ATXN2-luciferase reporter, luminescence, 24 h; Potency, µM (doses to about 57 µM), without a hit: at the top dose activity change, negative = inhibition, hits mostly inhibitors; 360,000 tested, 0.72% active; AID 1745845; further: on the % scale 0 is the no-effect control and ±100 the full control effect; nearly all actives have a fitted effect of over 55% in size
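qHTS (up to 57 uM final) was run with 24 h compound exposure of reporter cells at 37 °C. Each well was multiplexed: SteadyGlo luminescence measured ATXN2-luciferase expression after a fluorogenic Gly-Phe-AFC viability readout (25 uM final).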
Gal4-VP16 FLuc = Gal4-VP16 reporter inhibition counter-screen | Drosophila S2 Gal4-VP16 UAS-luciferase, luminescence, 20 h | Potency, µM (top dose mostly 53.6 µM), without a hit: top-dose activity, negative = inhibition, most hits filed as inhibitors | 310,000 tested, 3.5% active;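 further: Gal4-VP16 expression switched on by copper sulfate through the metallothionein promoter; on the % scale 0 is the no-effect control and ±100 the full control effect; nearly all actives have a fitted effect of over 50% in size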
Starred values were filed as active, the others as inactive; i = inactive; ? = inconclusive; · = no result shown; [ ] = dose if it differs, or a comment. The call rests on the fitted dose curve; in most records, active means well fitted curve in the direction sought with a large enough effect; inconclusive means small, poorly fitted or top-dose-only effect, or another doubt; inactive means no such curve, though single readings can be large; an effect the other way counts as inactive or inconclusive. Potency means the concentration at half of the fitted maximal effect.

SMILES	RORgamma inh	S2 tox	HepG2 tox	TGFb inhibitor	ATXN2 expr inh	Gal4-VP16 FLuc
COc1cccc(/C=N/Nc2ccc(S(=O)(=O)O)cc2)c1O	-24%	i	1%	-19%	1%	-14%
CC(=O)Nc1ccc(N(CC(O)Cn2c3ccccc3c3ccccc32)S(=O)(=O)c2ccc(C)cc2)cc1 (stereo not drawn)	?	i	-49%	14µM*	?	?
O=C(Nc1cnc2ccccn2c1=O)c1ccc(Cl)cc1Cl	2.5µM*	i	0%	2%	?	?
CC(O)C(=O)N/N=C/c1cccc2ccccc12 (stereo not drawn)	-2%	i	-13%	-28%	·	9%
Cc1cc(F)ccc1NC(=O)C1CCN(C(=O)c2cnn(-c3ccccc3)c2-n2cccc2)CC1	·	i	-3%	?	1%	·
CCc1ccc(NC(=S)NNC(=O)c2ccccc2OC(F)F)cc1	-41%	·	·	·	·	?
COc1cc(=O)n2c(c1C(=O)N(C)C(C)c1ccco1)CCN(C(=O)c1ccc(C(C)=O)cc1)CC2 (stereo not drawn)	·	i	·	·	·	·
Cc1onc(-c2ccccc2)c1C(=O)N/N=C/c1ccc([N+](=O)[O-])s1	11µM*	i	10µM*	?	?	11µM*
COC(=O)c1ccc(NC(=O)CCc2c(C)nc3c(c(C)nn3C(C)(C)C)c2C)cc1	·	i	-47%	16µM*	13%	·
O=c1c2ccccc2sn1-c1nccs1	8.9µM*	?	-7%	-21%	-4%[11.3 µM]	?
O=c1c2ccccc2sn1-c1ccccc1	3.5µM*	·	-60%	16µM*	?	2.8µM*
Cc1ccc(C(C(=O)NCc2ccco2)N(C(=O)CNC(=O)c2cccs2)c2c(C)cccc2C)cc1 (stereo not drawn)	?	i	3%	-2%	-18%	16µM*
O=C(O)c1cccc(-n2sc3ccccc3c2=O)c1	·	?	-38%	?	-24%	·
Cc1ccc(-c2nc3cccnc3o2)cc1NC(=O)COc1ccc(Cl)cc1C	4%	28µM*	17%	4%	32µM*	-14%
O=C(NCC1CCN(Cc2ccc(F)cc2)CC1)c1cc2ccc3cccnc3c2[nH]1	·	·	18µM*	16µM*	·	·
C[C@@H]1C/C=C/C=C/C=C/C=C/[C@H](O[C@@H]2O[C@H](C)[C@@H](O)[C@H](N)[C@@H]2O)C[C@@H]2O[C@](O)(C[C@@H](O)C[C@H]3O[C@@H]3/C=C/C(=O)O1)C[C@H](O)[C@H]2C(=O)O	·	i	·	·	·	·
COc1ccc(S(=O)(=O)Nc2ccc(Cc3ccncc3)cc2)cc1C	32%	i	-14%	?	-28%	22µM*
COCOc1ccc(-c2ncc(OC)nc2NC(=O)c2ccsc2)cc1	·	i	-16%	-1%	-5%	·
O=C(O)c1ccccc1SC1CC(=O)N(c2ccc3c(c2)OCO3)C1=O (stereo not drawn)	3.2µM*	i	7%	-6%	0%	?
COc1ccc(Cc2c(-c3ccco3)nc3ccc(Br)cn23)c(C)c1	·	·	16µM*	16µM*	?	·
CCOC(=O)c1cc(C#N)c(=S)[nH]c1C	13µM*	i	3%	17%	-10%	-14%
COc1cccc(NC(=O)CSc2nnc(-c3cc(C)n(-c4ccccc4)c3C)o2)c1	10µM*	i	-24%	-19%	17%	11µM*
O=C(NCc1cccs1)c1ccc(CSc2nc3ccncc3n2Cc2ccccc2)cc1	·	?	-20%	?	9%	·
COc1ccccc1-n1c(Cc2cccs2)n[nH]c1=S	10µM*	i	-7%	-4%	9%	-17%
CCCOc1ccc(CCC(=O)O)cc1	16%	?	10%	12%	·	5%
SMILES	RORgamma inh	S2 tox	HepG2 tox	TGFb inhibitor	ATXN2 expr inh	Gal4-VP16 FLuc
COc1ccccc1N1CCN(c2cc(=O)n(-c3ccc(Br)cc3)c(=O)[nH]2)CC1	-5%	i	-3%	16%	-10%	-1%
CCOc1cccc(CNc2ccc(O)cc2)c1OCc1ccc(Cl)cc1Cl	16µM*	?	-38%	?	?	?
Cc1ccc2c(c1)COc1c3ccc(C(=O)O)cc3nn1-2	2µM*	i	-27%	6%	7.9µM*	5µM*
CN(c1ccccc1)S(=O)(=O)c1ccc(C(=O)Nc2nnc(C3CC3)o2)cc1	0.32µM*	i	-14%	1%	·	1µM*
Cc1cccc2c1-c1sc(C(=O)Nc3cccnc3)cc1CO2	-14%	i	-6%	3%	3%	16%
COc1ccccc1-c1nnc(NC(=O)c2ccc(S(=O)(=O)N(C)C)cc2)o1	0.71µM*	i	-48%	-12%	-23%	0.63µM*
CCCCn1c(NCc2ccccc2O)nc2ccccc21	?	?	-9%	-16%	-12%	23%
COc1cc(C(=O)N2CCCC(C)(C(=O)NS(=O)(=O)C3CC3)C2)cc(OC)c1OC (stereo not drawn)	·	i	6%	12%	2%	·
COC(=O)c1ccc(NC(=O)c2nc(S(=O)(=O)Cc3ccccc3F)ncc2Cl)cc1	·	·	13µM*	6.3µM*	·	·
N#CC(=C1Nc2ccccc2S1)c1ccnc(OCc2ccc(CN3CCOCC3)cc2)n1	·	·	·	·	0.014µM*	·
COc1ccc(NC(=O)CCCS(=O)(=O)c2nc(-c3ccc(OC)c(OC)c3)cc(C(F)(F)F)n2)cc1OC	·	·	-101%	2.5µM*	·	·
Cc1oc(-c2ccccc2NS(C)(=O)=O)nc1CN(C)Cc1ccc(Cl)cc1	·	i	·	·	·	·
Cc1nc(C(=O)O)cc2c1[nH]c1ccccc12	·	i	3%	0%	6%	·
O=S(=O)(NCC(c1ccccc1)N1CCC(O)CC1)c1ccc(Cl)cc1 (stereo not drawn)	5%	i	-41%	0%	-5%	-8%
Cc1cccc(-c2nc3c4ccccc4nc(N4CCN(c5cccc(Cl)c5)CC4)n3n2)c1	·	·	4%	?	·	·
COC(=O)CCCC[C@@H]1O[C@H](CCc2ccccc2)Cc2[nH][nH]c(=O)c21	·	?	·	·	-7%	·
O=C(C1CC1)N1CCc2cc(Br)cc(S(=O)(=O)N3CCN(c4cccc(C(F)(F)F)c4)CC3)c21	·	i	-4%	7%	-6%	·
COc1ccc(C2CC(c3ccccc3)Nc3nc(NC(=O)c4ccco4)nn32)cc1 (stereo not drawn)	6.3µM*	i	-4%	10%	6%	7.1µM*
Cc1ccc(S(=O)(=O)c2cn(C)c3cc(N4CCOCC4)c(F)cc3c2=O)c(C)c1	·	·	0%	?	·	·
CC1CCCCN1C(=S)NC(=O)c1cccs1 (stereo not drawn)	0.71µM*	i	-15%	-18%	·	2.8µM*
COc1ccc(CN2CCCC(n3cc(C(=O)NC4CCCC4)nn3)C2)c(O)c1 (stereo not drawn)	·	i	·	·	·	·

Compound activity from PubChem.
